Compounds with a hit are over-represented: about 19% of the library has one in this group of screens.
HT1080 IDH1KD tx: toxicity to HT-1080 IDH1 knockdown cells (counter line); hit rate 2% among 360,000; Potency, µM (series often up to 46.1 µM), without a hit: at the highest dose activity, negative = toxicity, most hits filed as cytotoxic; HT-1080 IDH1 knockdown viability, ATP luminescence, 48 h; AID 686971;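 further: 0% = DMSO wells and -100% = cell-free medium wells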
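Luminescent ATP read-out (CellTiter-Glo, 10 min at room temperature) after 48 h compound exposure at 37 °C gave viability of IDH1-knockdown HT-1080 cells. Activity was normalised to DMSO and cell-free wells, then fitted as concentration-response curves.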
HT1080NT lethal: kills 2HG-producing HT-1080-NT fibrosarcoma cells | hit rate 1.6% among 360,000 | HT-1080-NT fibrosarcoma viability, CellTiter-Glo ATP luminescence, 48 h | Potency, µM (series often up to 46.1 µM), for the others: top-dose activity, negative = less viability, hits mostly cytotoxic | AID 686970;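 further: NT is the 2HG producing partner of a matched IDH1 knockdown line; 0% = DMSO-treated cells and -100% = media-only wells without cells; nearly all actives have a fitted effect of over 55% in size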
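Luminescent CellTiter-Glo readout after 48 hours of compound exposure at 37 degrees C defined viability of HT-1080-NT cells. Activity was normalized to DMSO wells and cell-free media wells; concentration-response curves were fitted and assigned curve classes.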
TDP1 cell CPT: growth inhibition of DT40 Tdp1-/-;hTDP1 cells with camptothecin (screen for TDP1 inhibitors) | hit rate 12% among 420,000 | Potency, µM (titrated, usually from 46.2 µM), for inactives: at the top dose activity change, negative = growth inhibition, actives largely listed as inhibitors | chicken DT40 Tdp1-/-;hTDP1 cells + 20 nM CPT, ATP luminescence, 48 h; further: nearly all actives have a fitted effect of over 55% in size
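Cell growth measured by CellTiter-Glo luminescence after a minimum 48 h, 37 C compound exposure with 20 nM CPT in Tdp1-knockout DT40 cells stably expressing hTDP1, seeded 400/well; qHTS titration format.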
KB-V1 cytotox: KB-V1 MDR subline cytotoxicity. KB-V1 MDR cells viability, CellTiter-Glo, 72 h. Potency, µM (series often up to 46.1 µM), usual class: cytotoxic. hit rate 3.4% among 400,000; further: nearly all actives have a fitted effect of over 60% in size
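KB-V1 MDR subline cells in DMEM (phenol-red free, 10% FBS) exposed to compounds in qHTS concentration series for 72 h at 37 degrees C. Viability read by CellTiter-Glo luminescence; concentration-effect curves fitted after normalization and correction.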
DT40 TDP1 no CPT: qHTS for Inhibitors of human tyrosyl-DNA phosphodiesterase 1 (TDP1): qHTS in cells in absence of CPT; DT40 Tdp1-/- hTDP1 cells, no CPT, ATP luminescence, 48 h; Potency, µM (titrated, usually from 46.2 µM), inactives show at the top dose activity change, negative = growth inhibition, usual class: inhibitors; hit rate 15% among 420,000; AID 686978, 2013; further: nearly all actives have a fitted effect of over 55% in size
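Cells were dispensed at 400 per well, compounds added by pin tool, plates incubated ≥48 hr at 37 °C, then CellTiter-Glo added for 30 min at room temperature before luminescence reading. Line: DT40 Tdp1-/- complemented with hTDP1; camptothecin omitted.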
KB-3-1 cytotox: KB-3-1 parental cell cytotoxicity. Potency, µM (top dose mostly 46.1 µM), usual class: cytotoxic. KB-3-1 viability, CellTiter-Glo ATP luminescence, 72 h. AID 1347075. hit rate 1.4% among 400,000; further: nearly all actives have a fitted effect of over 60% in size
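Parental KB-3-1 adenocarcinoma cells in phenol-red-free DMEM with 10% FBS were pin-treated with compounds at several concentrations, incubated 72 h at 37 °C, and viability read by CellTiter-Glo luminescence; concentration-effect curves were fitted after normalization.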
Starred values were filed as active, the others as inactive; i = inactive; ? = inconclusive; . = not tested or not shown; ! = repeats disagree; [ ] = dose if it differs, or a comment. The call rests on the fitted dose curve; in most records, active means well fitted curve in the direction sought with a large enough effect; inconclusive means small, poorly fitted or top-dose-only effect, or another doubt; inactive means no such curve, though single readings can be large; an effect the other way counts as inactive or inconclusive. Unless noted, on the % scale 0 is the no-effect control and ±100 the full control effect; potency means the concentration at half of the fitted maximal effect.

SMILES	HT1080 IDH1KD tx	HT1080NT lethal	TDP1 cell CPT	KB-V1 cytotox	DT40 TDP1 no CPT	KB-3-1 cytotox
COc1cccc(N2CCN(C(=O)C3CCCN(S(=O)(=O)c4ccc5c(c4)oc(=O)n5C)C3)CC2)c1 (stereo unspecified)	-5.1%	12.2%	18.4µM*	i	14.6µM*	11.6µM*!
COc1cccc(O)c1CN1CCCC(C(=O)c2ccccc2SC)C1 (stereo unspecified)	?	?	16.4µM*	?	18.4µM*	i
Cc1ccc(Cl)cc1NC(=O)Cn1c(=O)oc2cc(S(=O)(=O)N3CCCCCC3)ccc21	.	.	14.6µM*	i	16.4µM*	i
CN1C(=O)c2ccccc2Sc2ccc(NC(=O)NCc3ccc(Cl)cc3)cc21	.	.	23.1µM*	i	16.4µM*	?
CC(C)[C@H]1C(=O)N2CCC[C@H]2[C@]2(O)O[C@](NC(=O)[C@@H]3C=C4c5cccc6[nH]cc(c56)C[C@H]4N(C)C3)(C(C)C)C(=O)N12	-0.4%	-4.0%	?	i	5.8µM*	i
O=C(NC(=O)c1c(F)cccc1F)Nc1ccc(Cl)c(Oc2ncc(C(F)(F)F)cc2Cl)c1	.	.	9.7%	.	-19.7%	.
Cc1ccccc1-n1c(C)nc2sccc2c1=O	-3.9%	-10.5%	-9.9%	i	0.7%	i
CC(=O)c1ccc(N2CCN(c3ccc4cc(S(=O)(=O)N5CCCCC5)ccc4n3)CC2)cc1	.	.	?	i	3.66µM*	i
COc1cccc(-n2c(/C=C/c3ccc(O)c(O)c3)nc3ccccc3c2=O)c1	-29.7%	-17.0%	17.5%	?	?	i
NCC(=O)c1ccc2ccccc2c1	.	.	-5.8%	i	-14.7%	i
COc1ccc2ccccc2c1CNCCc1ccccc1	-7.1%	-20.3%	23.1µM*	i	?	i
Cc1ccc(Cn2cccc(C(=O)Nc3nc4ccc(C)cc4s3)c2=O)cc1	.	.	-12.9%	i	-11.2%	i
COc1cc2c(cc1O)C[C@H]1NCCc3cc4c(c-2c31)OCO4	?	?	18.4µM*	i	23.1µM*	?
CC1(C)[C@@H](O)C[C@H]2[C@](C)(O)[C@@H]3CC[C@H]4[C@@H](O)[C@@]3(C[C@@H](O)[C@@]21O)C[C@@]4(C)O	.	.	-2.5%	.	6.4%	.
O=C(COC(=O)c1cccc(NC(=O)c2ccc(Br)cc2)c1)c1ccc(Br)cc1	.	.	?	i	?	i
O=C(CNC(=O)c1ccccc1)Nc1ccc(Br)cc1C(=O)c1ccccc1	-28.7%	-24.5%	1.9%	i	?	i
O=c1c2ccccc2nc(-c2ccccc2Cl)n1-c1cccc(O)c1	-8.0%	-2.5%	20.6µM*	i	?	i
CCN1C(=O)c2ccccc2Sc2ccc(C(=O)N3CCC4(CC3)OCCO4)cc21	-5.1%	5.6%	?	i	13µM*	i
CCn1c(NN=O)nc2ccccc21	?	-25.1%	7.31µM*	i	?	?
Cc1cccc(C)c1NC(=O)CN(C)CC(=O)Nc1ccc(C#N)c(Cl)c1	-24.2%	-15.3%	18.4µM*	?	13µM*	i
CN1[C@H]2CC[C@@H]1C(C(=O)N1CCOCC1)=C(O)C2	15.7%	15.0%	3.5%	i	-4.7%	i
CC(C)(C)c1cc([N+](=O)[O-])cc(C(C)(C)C)c1O	?	?	10.3µM*	i	5.17µM*	11.6µM*
COc1ccc2[nH]c(C)c(CCNCc3cccnc3)c2c1	-3.2%	0.3%	1.4%	i	9.6%	i
CN1CC[C@@]2(CCCN(C(=O)c3ccncc3)C2)C1	.	.	-6.0%	.	-14.6%	.

Compound activity deposited in PubChem BioAssay by National Center for Advancing Translational Sciences (NCATS).
